# Rows were chosen to be rich in hits. Some 5.1% of all compounds tested hit in one or more screens of this group.
# GRIN3A LBD mod = NR3A (human) ligand-binding domain modulation | Tm shift relative to glycine control, % at 25 µM | actives 2.5% (n = 340,000) | NR3A LBD differential scanning fluorimetry, Tm shift; 0% = protein alone, 100% = glycine-bound protein;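 active = melting temperature shift of at least 10% of the positive control shift, at one fixed dose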
# ANO1 activ = activators or potentiators of mouse TMEM16A chloride channel | actives 0.3% (n = 340,000) | Q8BHY3 | B-score at 10 µM | AID 623877 | HEK293 TMEM16A/YFP-H148Q/I152L, iodide quench fluorescence; hits give low values;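 active = fluorescence-ratio B-score plate-corrected deviation score at least 3 library SD below zero, with starting fluorescence score within 5 deviations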;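 also: channel opened by trigger with iodide after compound preincubation; score built on the fluorescence ratio of max minus min over baseline; more negative score means more quench and so TMEM16A activation or potentiation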
# CRFBP-R2 agonist = CRF-BP/CRF-R2 complex agonism; HEK293 CRF-R2/CRF-BP, calcium dye fluorescence (FLIPR); percent of saturating CRF peptide response; activation, % at 13.2 µM; actives 0.46% (n = 350,000);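 active = activation of at least 50%, plus an integration ratio under a set limit after plate pattern correction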;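 also: plate controls were neutral control wells without compound for no effect and CRF at EC100 for full effect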
# CRFBP-R2 block = blocks CRF-induced signaling of the CRF-BP/CRF-R2 complex; HEK293 CRF-R2/CRF-BP, CRF-induced calcium fluorescence; AID 588475; inhibition, % at 11.8 µM; actives 0.59% (n = 350,000);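 active = inhibition of the ligand-induced calcium signal above about 50% at the single tested concentration, limit read from the data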
# MPTP block = blocks calcium-induced mitochondrial swelling; actives 1.4% (n = 360,000); AID 602449; isolated mouse mitochondria, Ca2+ swelling absorbance, 30 min; inhibition, % at 10 µM;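 active = inhibition of 50% or more, scaled per plate between neutral and stimulator controls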;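 also: 0% = DMSO wells given calcium and 100% = 1 mM EGTA wells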
# ANO1 block = blocks the mouse calcium-activated chloride channel TMEM16A; Q8BHY3; HEK293 TMEM16A/YFP iodide influx fluorescence, ionomycin; normalized B-score (activity score, 25-100; higher = stronger inhibition) at 10 µM; actives 1.2% (n = 310,000); AID 588511;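 active = ratio plate-corrected score three or more library SD toward inhibition, starting fluorescence score within five deviations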;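 also: score derived from kinetic fluorescence span divided by baseline fluorescence per well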
# Active calls of the source: *; i = inactive; nt = no result shown.
SMILES,GRIN3A LBD mod,ANO1 activ,CRFBP-R2 agonist,CRFBP-R2 block,MPTP block,ANO1 block
Cn1cc(CN2CCC(n3nccc3NC(=O)C3CCCC3)CC2)cn1,3,i,1,-2,0,i
NN=C1c2ccccc2C(=O)C1C(=O)C(c1ccccc1)c1ccccc1 (stereo not drawn),12*,i,10,-38,12,nt
COc1ccc2c(c1)c(CC(=O)Nc1cc(C)ccc1C)c(C)n2C(=O)c1ccc(Cl)cc1,-4,i,89*,-97,12,i
Cc1cccc(C)c1NC(=O)C1(C)CCC(=O)N1CCc1c[nH]c2ccccc12 (stereo not drawn),nt,nt,nt,nt,-1,nt
CNC[C@H](Cc1ccccc1)NC[C@@H](Cc1cccc2ccccc12)NCCc1ccc(C)cc1,-5,i,13,-26,10,100*
Cc1cc(OCC(=O)C(C)(C)C)c2c(C)c(C)c(=O)oc2c1,0,i,-1,109*,-2,i
CCc1ccc(/C=C2\SC(=S)N(CCCC(=O)Nc3ccccc3C(=O)O)C2=O)cc1,4,i,-1,37,5,100*
Cc1ccccc1-c1nnc(SCC(=O)N(C)C2CCS(=O)(=O)C2)n1C (stereo not drawn),0,i,1,-11,-1,nt
COc1cc(NS(=O)(=O)c2c(C)oc3c(F)c(F)c(F)c(F)c23)cc(OC)c1OC,-5,i,-2,9,-1,i
Cc1ncoc1C(=O)N1CCCC(CCC(=O)NCc2ccccc2F)C1 (stereo not drawn),1,i,-1,7,-3,i
COc1cc2c(cc1NC(=O)CSc1ccccn1)oc1ccccc12,0,i,1,-14,2,i
O=C(O)c1cccc(NC(=O)c2cn(-c3ccccc3)nc2-c2ccncc2)c1,0,i,1,3,nt,i
Cc1cc(C2C(=O)NC(=O)C2=O)c(C)cc1Br (stereo not drawn),0,i,0,29,-1,nt
COc1ccc([C@H]2CC(=O)C[C@@H](CCn3cc(-c4nccn4C)nn3)O2)cc1,nt,nt,nt,nt,0,nt
NS(=O)(=O)c1ccc(Nc2nc(-c3cccc([N+](=O)[O-])c3)cs2)cc1,17*,i,0,8,1,i
CC(C)[C@@H](CO)N(C)S(=O)(=O)c1ccccc1Br,11*,i,1,14,0,nt
O/C(=C\c1ccc2ccccc2n1)c1ccc(O)cc1O,35*,i,33,-34,1,i
CCCN1C(=O)S/C(=C/c2ccc(N3CCOCC3)o2)C1=O,1,i,61*,-29,3,i
CC1(C(=O)NS(=O)(=O)c2ccc(F)cc2F)CCN1C(=O)Cc1cc(F)ccc1F (stereo not drawn),nt,nt,nt,nt,1,nt
O=C(c1ccco1)N1CCN(C(=S)NCc2ccc(F)cc2)CC1,4,i,1,12,-1,i
CCN(CC)C(=O)[C@H]1C[C@H](CC(=O)NC/C=C(\C)CCC=C(C)C)C(=O)N2CCc3c([nH]c4ccc(Cl)cc34)[C@]12C,2,nt,2,75*,-2,nt
Cc1ccc2nc(NC(=O)CCNS(=O)(=O)c3ccc(Br)s3)sc2c1,11*,i,-1,-12,3,i
CCc1noc(C)c1C(=O)OCC(=O)c1ccc(NC(C)=O)cc1F,0,i,10,-4,-2,nt
O=C(CCc1ccccc1)Nc1cc(NC(=O)CCc2ccccc2)cc(C(=O)O)c1,17*,i,-1,8,-1,i
Cc1cc2c(=O)n(C)c(SCC(=O)NC3CCCC3)nc2s1,3,i,0,2,-1,i
SMILES,GRIN3A LBD mod,ANO1 activ,CRFBP-R2 agonist,CRFBP-R2 block,MPTP block,ANO1 block
Cc1cc(C)c(/C=N/NC(=O)c2nnn(-c3nonc3N)c2COc2ccc(F)cc2)c(C)c1,26*,i,3,-8,3,i
CC(C)(C)n1nnnc1C(c1cccnc1)N1CCN(c2cccc(C(F)(F)F)c2)CC1 (stereo not drawn),0,i,0,21,-1,i
Cc1onc(-c2ccccc2)c1C(=O)OCC(=O)Nc1ccc(Cl)cc1,2,i,3,-11,8,nt
COc1ccc([C@H]2C[C@H](n3cc(C4CC4)nn3)[C@@H](O)CN2C(=O)C2CCCCC2)cc1,nt,nt,-1,-1,-1,nt
CCOC(=O)CC1C(=O)NCCN1c1nc2ccc(C)cn2c(=O)c1/C=C1\SC(=S)N(CC(C)C)C1=O (stereo not drawn),0,i,189*,-134,2,i
COc1ccc2nc(C)cc(NCc3ccc(F)cc3)c2c1,-1,i,73*,-112,0,i
CC(=O)N1c2ccc(S(=O)(=O)N3CCCC3C(=O)NCc3ccccc3Cl)cc2CC1C (stereo not drawn),2,i,1,-1,0,i
Oc1cnn(-c2ccccc2)c1,15*,i,-2,6,-2,i
Cc1cc(SCC(=O)Nc2ccc(O)cc2)n2ncc(-c3ccccc3)c2n1,27*,i,-1,-13,4,i
C=CCN1C=CC(=C/C=C(/C#N)C(=O)OCC)C=C1,0,i,71*,-35,-1,i
CN1CCN(CCCNC(=O)CCC(=O)N2CCOc3ccccc32)CC1,-2,i,-5,7,-2,i
Cc1ccc(S(=O)(=O)N2[C@@H](c3ccccc3)C(C(=O)O)=CC[C@H]2c2ccc(Cl)c(Cl)c2)cc1,-17,i,7,12,-2,100*
O/C=c1\ccc2cccc3nc(C(F)(F)F)nc1c23,-3,i,97*,-38,22,i
c1ccc(Cn2c(-c3ccccc3)nc3nc4ccccc4nc32)cc1,18*,i,0,15,0,i
C#CCOCCOCCOCCNc1nc(N2CCN(C(=O)CCCCCCCCCCNC(=O)[C@H](CO)n3cc(CCCCCN)nn3)CC2)nc(N2CCN(C(=O)CCCCCCCCCCNC(=O)[C@H](CCCN=C(N)N)n3cc(C[C@@H](C)CC)nn3)CC2)n1,nt,nt,nt,nt,nt,100*
Cc1ccc(C(=O)NNC(=S)NC(=O)COc2ccccc2)cc1,-11,i,142*,-63,28,25*
Nc1nc2c(s1)CCc1ccccc1-2,-1,i,-3,10,0,i
Cc1cc(NC(=O)CN2C(=O)NC(CC(C)C)C2=O)ccc1Br (stereo not drawn),29*,i,3,-24,0,nt
COCCNc1nc(NCc2ccccc2OC)c2sccc2n1,nt,nt,nt,nt,1,nt
O=C(Nc1ccc(S(=O)(=O)N2CCCCC2)cc1)c1ccc(Cl)nc1,24*,i,0,7,1,nt
C=C1CCN(c2ccc(C(=O)NCCC)cc2[N+](=O)[O-])CC1,-1,-6.4*,-1,0,-1,i

# Compound activity deposited in PubChem BioAssay by several laboratories.
